# A number with no mark means an inactive call. The source made the active and inactive calls. No stated cut-off is given here; in the data, active means IC50 below about 3 µM; inactive means the rest.
# Assay: luminescent readout interference, potency – biochemical, luminescence, artefact control for SENP inhibitor project, dose response (AID 488920)
# Settings: luminescence interference counterscreen, spectral interferers
row,Structure (SMILES),IC50
1,CCCCn1c(NC(=O)c2ccccc2Cl)c(C#N)c2nc3ccccc3nc21,> 5 µM
2,CCn1c(O)c(N=Nc2ccc3ccccc3n2)c2ccccc21,2.91 µM (active)
3,O=c1[nH]c(Nc2ccccc2)cc2ccccc12,> 5 µM
4,Cc1nc(Nc2ccc(C(=O)O)cc2)sc1-c1ccccc1,0.325 µM (active)
5,C/C(=N\OC(=O)c1ccc(Br)cc1)c1ccccn1,0.548 µM (active)
6,O=c1oc2c(O)cccc2cc1-c1nc2ccccc2[nH]1,0.606 µM (active)
7,COc1ccc(C(=O)c2nccc3cc(OC)c(OC)cc23)cc1OC,> 5 µM
8,Cn1c(-c2ccccc2)cc2onc(-c3ccccc3)c2c1=O,0.607 µM (active)
9,COc1cc(C(=O)c2nccc3cc(OC)c(OC)cc23)c([N+](=O)[O-])cc1OC,> 5 µM
10,Cc1ccc(C(=O)NNc2cc(N3CCCC3)nc(N3CCCC3)n2)cc1,> 5 µM
11,O=C1/C(=C/c2ccc([N+](=O)[O-])cc2)CCc2ccccc21,0.884 µM (active)
12,O=C1c2ccccc2-c2nnc(-c3ccc(F)cc3)cc21,1.18 µM (active)
13,Cc1ccc(S(=O)(=O)/N=C2\C=C(Nc3cccc(C(=O)O)c3)C(=O)c3ccccc32)c(C)c1,> 5 µM
14,CCN(CC)c1ccc(/C=N/NC(=O)c2ccoc2C)c(O)c1,2.53 µM (active)
15,CCC(C)n1c(NC(=O)c2ccccc2)c(C#N)c2nc3ccccc3nc21 (centres undefined),> 5 µM
16,Cc1cc(C)nc(Nc2nc(-c3ccccc3)cs2)n1,0.865 µM (active)
17,Cc1ccc(/C=C/c2nc3ccccc3c(=O)[nH]2)cc1,0.403 µM (active)
18,O=C(O)c1ccc2cc(-c3ccccc3)[nH]c2c1,0.471 µM (active)
19,CCOc1ccc(/C=C2\CCc3ccccc3C2=O)cc1,0.782 µM (active)
20,Cc1ccc(NC2=C/C(=N/S(=O)(=O)c3cccs3)c3ccccc3C2=O)cc1,> 5 µM
21,COc1cc([N+](=O)[O-])ccc1N/C=C/C(=O)c1cccs1,0.458 µM (active)
22,O=C(O)c1ccc(NC2=C/C(=N/S(=O)(=O)c3ccccc3)c3ccccc3C2=O)cc1,> 5 µM
23,Oc1[nH]c2ccccc2c1N=Nc1ccc(F)cc1,0.888 µM (active)
24,Cc1ccnc(Nc2nc(-c3ccccc3)cs2)c1,0.824 µM (active)
